Screening results: PubChem, Broad Institute
An excerpt weighted towards active compounds, which were near 1.1% of everything screened.
PrP UTR inh = inhibition of PrP 5' UTR reporter expression; cell-based PrP 5' UTR mRNA reporter, plate reader; inhibition, % (concentration not given with the values); 340,000 compounds, 0.35% hits; in the data active means inhibition above about 52%
PfHsp40 yeast = rescue of yeast from PfHsp40 toxicity, primary screen, S. cerevisiae, ATP luminescence; AID 504582, 2011; growth rescue, % at 12.5 µM; 340,000 compounds, 0.68% hits; S. cerevisiae expressing PfHsp40, growth rescue; in the data active means growth rescue above about 28%, passing the limit was not always enough; inconclusive means no clear call, values can overlap the other calls;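 further: yeast W303a lacking pdr1 and pdr3 grown in galactose medium; growth measured after three days at 30 °C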
TcdB inh = TcdB glycohydrolase inhibitors, primary screen, biochemical, single point, plate reader; Toxin B (Clostridioides difficile), P18177; TcdB glycohydrolase enzymatic assay; inhibition, % at 9.99 µM; 350,000 compounds, 0.24% hits; AID 652162, 2013; in the data active means inhibition above about 10%
Target sequence (P18177 whole entry, looked up): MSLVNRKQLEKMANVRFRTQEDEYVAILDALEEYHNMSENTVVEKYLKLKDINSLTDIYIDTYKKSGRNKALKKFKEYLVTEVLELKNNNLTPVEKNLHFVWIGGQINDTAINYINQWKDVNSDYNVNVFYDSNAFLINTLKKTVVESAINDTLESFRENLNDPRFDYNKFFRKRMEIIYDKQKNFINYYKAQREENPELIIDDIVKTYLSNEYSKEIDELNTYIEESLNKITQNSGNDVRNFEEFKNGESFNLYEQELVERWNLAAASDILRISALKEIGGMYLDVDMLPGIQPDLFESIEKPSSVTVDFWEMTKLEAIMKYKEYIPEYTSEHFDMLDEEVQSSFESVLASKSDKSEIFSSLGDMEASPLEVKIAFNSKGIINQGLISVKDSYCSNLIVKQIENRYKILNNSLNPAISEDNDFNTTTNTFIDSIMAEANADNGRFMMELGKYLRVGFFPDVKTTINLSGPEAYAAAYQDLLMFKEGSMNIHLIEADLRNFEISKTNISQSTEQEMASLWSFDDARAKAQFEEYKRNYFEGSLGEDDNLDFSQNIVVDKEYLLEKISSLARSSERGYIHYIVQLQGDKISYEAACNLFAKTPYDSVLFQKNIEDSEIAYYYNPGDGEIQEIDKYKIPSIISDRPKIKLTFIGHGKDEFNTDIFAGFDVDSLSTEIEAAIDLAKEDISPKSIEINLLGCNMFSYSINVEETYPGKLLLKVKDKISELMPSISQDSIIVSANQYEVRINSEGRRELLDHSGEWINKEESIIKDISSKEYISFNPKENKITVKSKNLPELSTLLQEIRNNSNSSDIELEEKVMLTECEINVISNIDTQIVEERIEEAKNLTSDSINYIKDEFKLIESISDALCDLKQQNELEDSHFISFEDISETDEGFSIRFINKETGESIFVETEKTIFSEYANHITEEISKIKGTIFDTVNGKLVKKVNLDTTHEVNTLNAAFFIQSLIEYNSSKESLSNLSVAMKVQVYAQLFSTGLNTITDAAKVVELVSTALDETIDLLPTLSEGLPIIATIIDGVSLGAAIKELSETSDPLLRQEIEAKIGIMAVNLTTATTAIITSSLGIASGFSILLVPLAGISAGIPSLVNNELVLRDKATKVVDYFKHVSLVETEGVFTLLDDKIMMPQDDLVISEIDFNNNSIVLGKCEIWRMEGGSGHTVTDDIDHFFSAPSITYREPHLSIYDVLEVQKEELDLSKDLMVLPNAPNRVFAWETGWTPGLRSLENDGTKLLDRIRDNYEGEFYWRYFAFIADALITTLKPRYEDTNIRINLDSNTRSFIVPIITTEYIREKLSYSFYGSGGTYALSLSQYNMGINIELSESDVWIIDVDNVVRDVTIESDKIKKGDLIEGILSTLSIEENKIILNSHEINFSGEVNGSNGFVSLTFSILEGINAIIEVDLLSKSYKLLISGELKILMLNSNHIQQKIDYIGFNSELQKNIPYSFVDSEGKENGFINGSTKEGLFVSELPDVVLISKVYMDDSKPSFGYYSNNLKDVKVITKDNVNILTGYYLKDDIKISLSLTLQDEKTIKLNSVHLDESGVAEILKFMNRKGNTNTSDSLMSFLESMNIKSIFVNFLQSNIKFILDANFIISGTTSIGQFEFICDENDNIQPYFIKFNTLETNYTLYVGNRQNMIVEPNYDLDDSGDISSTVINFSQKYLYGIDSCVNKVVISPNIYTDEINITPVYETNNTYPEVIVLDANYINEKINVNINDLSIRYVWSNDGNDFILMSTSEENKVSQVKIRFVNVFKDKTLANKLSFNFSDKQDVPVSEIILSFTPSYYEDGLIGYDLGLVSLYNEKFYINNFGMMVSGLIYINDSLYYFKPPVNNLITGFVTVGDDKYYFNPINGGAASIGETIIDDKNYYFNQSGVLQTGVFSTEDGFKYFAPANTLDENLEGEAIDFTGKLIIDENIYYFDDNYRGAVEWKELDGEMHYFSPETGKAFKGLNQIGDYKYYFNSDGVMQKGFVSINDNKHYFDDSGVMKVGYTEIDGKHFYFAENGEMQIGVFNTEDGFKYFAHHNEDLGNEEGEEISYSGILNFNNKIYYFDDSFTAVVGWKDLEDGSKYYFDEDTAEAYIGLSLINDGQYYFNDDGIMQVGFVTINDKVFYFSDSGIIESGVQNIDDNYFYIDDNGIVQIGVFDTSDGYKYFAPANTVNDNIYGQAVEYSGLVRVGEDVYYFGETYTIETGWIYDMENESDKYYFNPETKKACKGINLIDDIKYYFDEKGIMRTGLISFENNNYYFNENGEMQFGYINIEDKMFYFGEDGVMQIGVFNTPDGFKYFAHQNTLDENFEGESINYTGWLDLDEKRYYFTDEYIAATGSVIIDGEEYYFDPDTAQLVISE
BioA inh = M. tuberculosis BioA enzyme inhibitors, primary screen, biochemical, plate reader, single point, HTS; 7,8-diaminopelargonic acid synthase BioA (Mycobacterium tuberculosis); purified M. tuberculosis BioA enzyme; inhibition, % at 9.99 µM; 360,000 compounds, 0.096% hits; AID 602481, 2012; in the data active means inhibition above about 40%; inconclusive means no clear call, values can overlap the other calls
FadD28 FP inh = inhibitors of FadD28 bisubstrate probe binding, primary screen, biochemical, fluorescence polarization, single point | inhibition, % at 12.5 µM | AID 588549, 2011 | 360,000 compounds, 0.22% hits; in the data active means inhibition above about 8.5%, passing the limit was not always enough; inconclusive means no clear call, values can overlap the other calls
PrP UTR cherry = prion 5' UTR mRNA inhibition, cherry-pick retest | shares compounds with PrP UTR inh | cell-based prion protein 5' UTR reporter, plate reader | inhibition, % at 2.5 µM | 1,100 compounds, 48% hits | AID 504592, 2011; in the data active means inhibition above about 54%; inconclusive means no clear call, values can overlap the other calls
Of the large screens only hits and unclear results are named; the others gave an inactive call (follow-up assays come after a bar, where shown); ! = not active in a repeat.

c1ccc(-c2ccc(-c3nc(-c4ccccn4)no3)cc2)cc1	PrP UTR inh 88.8 | PrP UTR cherry 90.8
COc1ccc(Cl)cc1NC(=O)/C=C\C(=O)O	PrP UTR inh 69.9 (no result: TcdB inh) | PrP UTR cherry inactive
CCN(CC)S(=O)(=O)c1ccc(N2CCCC2)c(NC(=O)CN2C(=O)NC3(CCCC3)C2=O)c1	PrP UTR inh 76.5 | PrP UTR cherry inactive
CCN(CC)CCNC(=O)c1c(O)c2cc(OC)c(OC)cc2[nH]c1=O	PrP UTR inh 71.7 (no result: TcdB inh) | PrP UTR cherry inactive
CCc1c(C(=O)NCCc2cccc(C)c2)[nH]c(C)c1C(C)=O	none
FC(F)(F)c1ccccc1-n1ccnc1	PrP UTR inh 59.5 | PrP UTR cherry inactive
C[C@H](O)C#Cc1cnc2c(c1)C(=O)N([C@H](C)CO)C[C@H](C)[C@H](CN(C)Cc1cncnc1)O2	none (no result: PrP UTR inh, PfHsp40 yeast, FadD28 FP inh)
CCOC(=O)c1ccc(NC(=O)Nc2ccc(Cl)cn2)cc1	none (no result: BioA inh)
Cc1ccc2c(c1)sc(=NC(=O)c1cccs1)n2C	PrP UTR inh 65.1 (no result: BioA inh) | PrP UTR cherry inactive
COc1ccc(C(=O)C2CCCN(C(=O)c3ccnn3C)C2)c(C)c1 (centres undefined)	none
O=S(=O)(O)CCS	none
O=C(C1CC1)N1CCCCN2[C@H](C1)[C@H](c1ccc(C#CC3CC3)cc1)[C@@H]2CO	none (no result: PrP UTR inh, PfHsp40 yeast, FadD28 FP inh)
C[C@H]1CN([C@@H](C)CO)C(=O)c2cc(NC(=O)Cc3cn(C)c4ccccc34)ccc2O[C@H]1CN(C)C(=O)Nc1ccc(F)cc1	none (no result: PrP UTR inh, PfHsp40 yeast, FadD28 FP inh)
COc1cccc(C(=O)/C=C/Nc2ccc(S(=O)(=O)Nc3onc(C)c3C)cc2)c1	none (no result: BioA inh)
COc1cccc(S(=O)(=O)N[C@H]2C=C[C@@H](CC(=O)NCc3ccc(F)cc3)O[C@H]2CO)c1	none (no result: PrP UTR inh, PfHsp40 yeast, FadD28 FP inh)
Cc1[nH]n(-c2ccccc2)c(=O)c1C(=O)c1cccc(F)c1	PrP UTR inh 61.7 (no result: BioA inh) | PrP UTR cherry inactive
Cc1ccc(NC(=O)CN2C(=O)N/C(=C\c3cccn3-c3cccc(C(=O)O)c3)C2=O)cc1	FadD28 FP inh inconclusive (no result: TcdB inh)
COc1ccc(C(=O)Nc2cccc([N+](=O)[O-])c2)cc1Br	none (no result: TcdB inh)
O=C(COc1ccc(Cl)cc1)NCC(=O)N/N=C/c1cccs1	PrP UTR inh 63.1 (no result: BioA inh) | PrP UTR cherry inactive
NC(CO)c1cn([C@@H](CCC(=O)O)C(=O)N2CCNCC2)nn1 (some centres undefined)	none
COc1cc(OC)c(C(=O)Nc2ccncc2)cc1OC	none
CCOC(=O)c1ccc(NC(=O)Nc2ccon2)cc1	PrP UTR inh 66.2 (no result: BioA inh) | PrP UTR cherry 78.8
CCc1nn(C(C)C(=O)N2CC(C)CC(C)C2)c(=O)c2cc3occc3n12 (centres undefined)	none (no result: BioA inh)
C[C@@H]1C[C@H]2[C@@H]3CCC4=CC(=O)C=C[C@]4(C)[C@@]3(F)[C@@H](O)C[C@]2(C)[C@@]1(O)C(=O)COP(=O)(O)O	none
CCCCNC(=O)CCCCn1c(=S)[nH]c2c([nH]c3ccc(OC)cc32)c1=O	none (no result: BioA inh)
O=c1cc(-c2ccc(Cl)c(Cl)c2)[nH][nH]1	PrP UTR inh 56.9 (no result: TcdB inh) | PrP UTR cherry inactive
Cc1c(C(=O)N/N=C/c2ccc(Cl)cc2)[nH]c2ccc(Cl)cc12	PrP UTR inh 61.2 (no result: BioA inh) | PrP UTR cherry 78.2
C[C@H]1CN([C@@H](C)CO)S(=O)(=O)c2ccc(-c3ccncc3)cc2O[C@@H]1CN(C)Cc1cncnc1	none (no result: PrP UTR inh, PfHsp40 yeast, FadD28 FP inh)
O=C(c1ccccc1F)N1CC[C@@H]2[C@H](CO)Nc3ccc(C#Cc4ccccc4F)cc3[C@@H]21	none (no result: PrP UTR inh, PfHsp40 yeast, BioA inh, FadD28 FP inh)
C[C@@H]1CN([C@@H](C)CO)C(=O)c2cccc(NS(=O)(=O)c3ccc(F)cc3)c2O[C@H]1CN(C)CC1CC1	none (no result: PrP UTR inh, PfHsp40 yeast, FadD28 FP inh)
COCCn1c(C)cc(C(=O)COC(=O)c2ccccc2Br)c1C	PrP UTR inh 72.6 | PrP UTR cherry 71.3
CC(=O)O[C@H]1C(=O)[C@@]2(C)[C@H]([C@H](OC(=O)c3ccccc3)[C@]3(O)C[C@H](OC(=O)[C@H](O)[C@@H](NC(=O)c4ccccc4)c4ccccc4)C(C)=C1C3(C)C)[C@]1(OC(C)=O)CO[C@@H]1C[C@@H]2O	PrP UTR inh 55.0 | PrP UTR cherry 88.5
COc1cc(/C=N/O)ccc1OCc1ccc(C(=O)O)cc1	PrP UTR inh 88.0 (no result: TcdB inh) | PrP UTR cherry 91.1
CC(/C=C1\SC(=O)N(CCCC(=O)O)C1=O)=C\c1ccccc1	PrP UTR inh 83.2 (no result: TcdB inh) | PrP UTR cherry 86.3
C/C(=N\NC(=S)NC1CCCCC1)c1cccs1	none
Cc1cc(C)cc(Nc2nc3c([nH]2)c(=O)n(C)c(=O)n3C)c1	none
COc1ccc(NC(=O)N(C)C[C@H]2OCCCC[C@H](C)Oc3ccc(NC(=O)NC4CCCCC4)cc3C(=O)N([C@H](C)CO)C[C@@H]2C)cc1	none (no result: PrP UTR inh, PfHsp40 yeast, FadD28 FP inh)
CCC/C(C)=N/NC(=O)c1ccccc1O	none (no result: TcdB inh, BioA inh)
Cc1ccc(S(=O)(=O)NCCC(=O)N2CC(C)OC(C)C2)cc1 (centres undefined)	PrP UTR inh 75.2 | PrP UTR cherry inactive
CCNC(=O)CC1C(=O)N(CC)C(=S)N1NC(=O)c1cccnc1 (centres undefined)	PrP UTR inh 80.3 | PrP UTR cherry inactive
Nc1ccc2oc(-c3cccc4ccccc34)nc2c1	PrP UTR inh 51.5 (no result: TcdB inh) | PrP UTR cherry 64.8
CN1CCN(C(=O)C[C@H]2C[C@@H]3c4cc(NC(=O)c5cccnc5)ccc4O[C@@H]3[C@H](CO)O2)CC1	none (no result: PrP UTR inh, PfHsp40 yeast, TcdB inh, FadD28 FP inh)
COc1cc(C(=O)N2CCN(c3ccccc3)CC2)c2ccccc2n1	PrP UTR inh 74.5 | PrP UTR cherry 87.9
COc1ccc(NC(=O)Cc2c[nH]c3ccccc23)cc1S(=O)(=O)N1CCOCC1	none (no result: BioA inh)
O=C1CC(O)(C(F)F)Oc2ccc3ccccc3c21 (centres undefined)	none (no result: TcdB inh, BioA inh)
CO[C@@H]1CN(C)C(=O)c2ccc(NC(=O)c3ccc(F)cc3)cc2OC[C@@H](C)N(C(=O)c2ccc(F)cc2)C[C@H]1C	none (no result: PrP UTR inh, PfHsp40 yeast, FadD28 FP inh)
CCN(CC)S(=O)(=O)c1ccc(C(=O)NCCc2ccccn2)cc1	PrP UTR inh 78.3 | PrP UTR cherry inactive
COc1cc(OC)cc(-c2cc3nc(C)c(CCC(=O)O)c(C)n3n2)c1	PrP UTR inh 54.3 | PrP UTR cherry 57.0
CCN(CC)S(=O)(=O)c1ccc(C(=O)O)cc1	PrP UTR inh 80.0 | PrP UTR cherry inactive
Cn1c(=O)c2[nH]c(N=Nc3ccc(N)cc3N)nc2n(C)c1=O	PrP UTR inh 70.5 (no result: BioA inh) | PrP UTR cherry inactive
CN(C)c1ccc(/C=N/Nc2cccc(C(=O)O)c2)cc1	PrP UTR inh 93.2 | PrP UTR cherry 92.1
CC(=O)O[C@H]1C(=O)[C@@]2(C)[C@H]([C@H](OC(=O)c3ccccc3)[C@]3(O)C[C@H](OC(=O)[C@H](O)C(NC(=O)c4ccccc4)c4ccccc4)C(C)=C1C3(C)C)[C@]1(OC(C)=O)CO[C@@H]1C[C@@H]2O (some centres undefined)	PrP UTR inh 70.0 | PrP UTR cherry 88.5
